Among the data in paper PMC11006913 are binding signal values, retold here.

Assay in all cases: PBM; 200 nM protein, PBS
What all share (settings): dsDNA, one strand shown

The target in test [1] is HOXA7 (Homo sapiens, UniProt P31268 116-202).
Test [2] has as its target HOXA7 (Homo sapiens, UniProt P31268 116-202, W177C).
In a further test the target is T1, NKX2-4 (Homo sapiens, UniProt Q9H2Z4 175-261, T231S).
T1 sequence: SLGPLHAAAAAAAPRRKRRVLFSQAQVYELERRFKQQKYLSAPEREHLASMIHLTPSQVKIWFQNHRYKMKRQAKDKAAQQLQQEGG

Test [3] addresses T2, NKX2-6 (Homo sapiens, UniProt A6NCS4 118-204, R150C).
T2 sequence: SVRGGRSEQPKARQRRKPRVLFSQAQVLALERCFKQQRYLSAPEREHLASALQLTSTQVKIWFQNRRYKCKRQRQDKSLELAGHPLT

The target in test [4] is T3, NKX2-6 (Homo sapiens, UniProt A6NCS4 118-204, F151L).
T3 sequence: T2 sequence with C33R, F34L

For test [5], the target named is NKX3-2 (Homo sapiens, UniProt P78367 192-278, P234S).
Sequence of NKX3-2 (Homo sapiens, UniProt P78367 192-278, P234S) (P78367 192-278 P234S): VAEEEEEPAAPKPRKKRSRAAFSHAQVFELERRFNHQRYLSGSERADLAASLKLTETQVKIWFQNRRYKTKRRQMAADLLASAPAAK
In test [6] the target is NKX3-2 (Homo sapiens, UniProt P78367 192-278).
Sequence of NKX3-2 (Homo sapiens, UniProt P78367 192-278) (P78367 192-278): as the sequence (P78367 192-278 P234S) above, with S43P counted along it
Another test concerns the target HOXC10 (Homo sapiens, UniProt Q9NYD6 254-340).

Positions count from the first letter of the chain named.

Sequence of HOXA7 (Homo sapiens, UniProt P31268 116-202) (P31268 116-202): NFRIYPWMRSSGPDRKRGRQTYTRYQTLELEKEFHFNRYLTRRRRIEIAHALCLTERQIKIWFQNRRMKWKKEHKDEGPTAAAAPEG
Sequence of HOXC10 (Q9NYD6 254-340): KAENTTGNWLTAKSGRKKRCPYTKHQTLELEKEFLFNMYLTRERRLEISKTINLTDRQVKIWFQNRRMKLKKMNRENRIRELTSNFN
Sequence of HOXA7 (Homo sapiens, UniProt P31268 116-202, W177C) (P31268 116-202 W177C): as the sequence (P31268 116-202) above, with W62C counted along it

In the case of CACGGAAG, the binding signal in the test with HOXA7 [1] is 8.42 upbm affinity estimate (log intensity, higher = more binding, comparable within an allelic series); with HOXA7 [2], 8.45 upbm affinity estimate (log intensity, higher = more binding, comparable within an allelic series).

Regarding CCCCCGAC, the binding signal was 8.66 upbm affinity estimate (log intensity, higher = more binding, comparable within an allelic series) in the test with HOXA7 [1] and 8.36 upbm affinity estimate (log intensity, higher = more binding, comparable within an allelic series) in the test with HOXA7 [2].

On to AGAAGGCG, for which the binding signal in the test with HOXA7 [1] is 8.35 upbm affinity estimate (log intensity, higher = more binding, comparable within an allelic series); with HOXA7 [2] it was 8.41 upbm affinity estimate (log intensity, higher = more binding, comparable within an allelic series).

Regarding CGACTAGC, the binding signal with HOXA7 [1] is 8.47 upbm affinity estimate (log intensity, higher = more binding, comparable within an allelic series); in the test with HOXA7 [2], 8.47 upbm affinity estimate (log intensity, higher = more binding, comparable within an allelic series).

GCTCGGTA: the binding signal in the test with HOXA7 [1] was 8.46 upbm affinity estimate (log intensity, higher = more binding, comparable within an allelic series); with HOXA7 [2] it was 8.43 upbm affinity estimate (log intensity, higher = more binding, comparable within an allelic series).

ACCTAATC: the binding signal with HOXA7 [1] is 9.7 upbm affinity estimate (log intensity, higher = more binding, comparable within an allelic series); with HOXA7 [2], 8.88 upbm affinity estimate (log intensity, higher = more binding, comparable within an allelic series).

As to CTCAGCTC, the binding signal with HOXA7 [1] is 8.44 upbm affinity estimate (log intensity, higher = more binding, comparable within an allelic series); with HOXA7 [2] it was 8.39 upbm affinity estimate (log intensity, higher = more binding, comparable within an allelic series).

As for CTTCTAGA, the binding signal with HOXA7 [1] is 8.36 upbm affinity estimate (log intensity, higher = more binding, comparable within an allelic series); in the test with HOXA7 [2] it was 8.5 upbm affinity estimate (log intensity, higher = more binding, comparable within an allelic series).

On to GCACTTTA, for which the binding signal in the test with NKX2-4 is 12.8 upbm affinity estimate (log intensity, higher = more binding, comparable within an allelic series); with NKX2-6 [3], 11.7 upbm affinity estimate (log intensity, higher = more binding, comparable within an allelic series); in the test with NKX2-6 [4], 10.7 upbm affinity estimate (log intensity, higher = more binding, comparable within an allelic series); with NKX3-2 [5] it was 12.5 upbm affinity estimate (log intensity, higher = more binding, comparable within an allelic series); with NKX3-2 [6], 12.6 upbm affinity estimate (log intensity, higher = more binding, comparable within an allelic series).

As for TATGCGCA, the binding signal with HOXC10 is 10.8 upbm affinity estimate (log intensity, higher = more binding, comparable within an allelic series).

Consider CTTTTTTA, for which the binding signal with HOXC10 is 11.2 upbm affinity estimate (log intensity, higher = more binding, comparable within an allelic series).

In the case of CCTTATAA, the binding signal with HOXA7 [1] was 9.62 upbm affinity estimate (log intensity, higher = more binding, comparable within an allelic series); with HOXA7 [2] it was 8.88 upbm affinity estimate (log intensity, higher = more binding, comparable within an allelic series).

Turning to GGTTATAC, in the test with HOXC10, the binding signal was 10.8 upbm affinity estimate (log intensity, higher = more binding, comparable within an allelic series).

As for ATATTGTA, the binding signal is 9.55 upbm affinity estimate (log intensity, higher = more binding, comparable within an allelic series) with HOXA7 [1] and 8.9 upbm affinity estimate (log intensity, higher = more binding, comparable within an allelic series) with HOXA7 [2].

Turning to CCAGGTCG, the binding signal was 8.48 upbm affinity estimate (log intensity, higher = more binding, comparable within an allelic series) in the test with HOXA7 [1] and 8.45 upbm affinity estimate (log intensity, higher = more binding, comparable within an allelic series) in the test with HOXA7 [2].

GGCCTGAA: the binding signal is 8.61 upbm affinity estimate (log intensity, higher = more binding, comparable within an allelic series) in the test with HOXA7 [1] and 8.38 upbm affinity estimate (log intensity, higher = more binding, comparable within an allelic series) with HOXA7 [2].

Regarding CAAATAAA, in the test with HOXC10, the binding signal is 11.4 upbm affinity estimate (log intensity, higher = more binding, comparable within an allelic series).

In the case of AGATATGG, in the test with HOXC10, the binding signal was 10.7 upbm affinity estimate (log intensity, higher = more binding, comparable within an allelic series).

Turning to CTCTGAGC, the binding signal with HOXA7 [1] is 8.36 upbm affinity estimate (log intensity, higher = more binding, comparable within an allelic series); with HOXA7 [2] it was 8.46 upbm affinity estimate (log intensity, higher = more binding, comparable within an allelic series).

For the sequence TCATTTCA, the binding signal was 9.51 upbm affinity estimate (log intensity, higher = more binding, comparable within an allelic series) in the test with HOXA7 [1] and 8.76 upbm affinity estimate (log intensity, higher = more binding, comparable within an allelic series) in the test with HOXA7 [2].

With ACCTCGCT, the binding signal with HOXA7 [1] was 8.51 upbm affinity estimate (log intensity, higher = more binding, comparable within an allelic series); with HOXA7 [2] it was 8.51 upbm affinity estimate (log intensity, higher = more binding, comparable within an allelic series).

For GTCATGAA, the binding signal in the test with HOXC10 is 10.8 upbm affinity estimate (log intensity, higher = more binding, comparable within an allelic series).

As to CAAGCACC, the binding signal is 8.65 upbm affinity estimate (log intensity, higher = more binding, comparable within an allelic series) in the test with HOXA7 [1] and 8.49 upbm affinity estimate (log intensity, higher = more binding, comparable within an allelic series) with HOXA7 [2].

AGATAAAC: the binding signal with HOXA7 [1] is 9.31 upbm affinity estimate (log intensity, higher = more binding, comparable within an allelic series); with HOXA7 [2], 8.79 upbm affinity estimate (log intensity, higher = more binding, comparable within an allelic series).

Turning to GTCAGGCA, the binding signal in the test with HOXA7 [1] was 8.57 upbm affinity estimate (log intensity, higher = more binding, comparable within an allelic series); with HOXA7 [2], 8.43 upbm affinity estimate (log intensity, higher = more binding, comparable within an allelic series).

With AGGTCAGA, the binding signal with HOXA7 [1] was 8.56 upbm affinity estimate (log intensity, higher = more binding, comparable within an allelic series); with HOXA7 [2] it was 8.58 upbm affinity estimate (log intensity, higher = more binding, comparable within an allelic series).

Consider GCAGGTCC, for which the binding signal with HOXA7 [1] was 8.46 upbm affinity estimate (log intensity, higher = more binding, comparable within an allelic series); with HOXA7 [2], 8.46 upbm affinity estimate (log intensity, higher = more binding, comparable within an allelic series).

With CCATGCTC, the binding signal in the test with HOXA7 [1] was 8.55 upbm affinity estimate (log intensity, higher = more binding, comparable within an allelic series); in the test with HOXA7 [2], 8.51 upbm affinity estimate (log intensity, higher = more binding, comparable within an allelic series).

As for CTGAAGGC, the binding signal is 8.34 upbm affinity estimate (log intensity, higher = more binding, comparable within an allelic series) with HOXA7 [1] and 8.31 upbm affinity estimate (log intensity, higher = more binding, comparable within an allelic series) with HOXA7 [2].

As for CGTGATAA, the binding signal with HOXC10 was 10.9 upbm affinity estimate (log intensity, higher = more binding, comparable within an allelic series).

Turning to AAATGGTA, in the test with HOXC10, the binding signal is 10.9 upbm affinity estimate (log intensity, higher = more binding, comparable within an allelic series).

In the case of GATGTTAA, in the test with HOXC10, the binding signal was 10.8 upbm affinity estimate (log intensity, higher = more binding, comparable within an allelic series).

In the case of GGCGGTCA, the binding signal with HOXA7 [1] is 8.58 upbm affinity estimate (log intensity, higher = more binding, comparable within an allelic series); in the test with HOXA7 [2], 8.5 upbm affinity estimate (log intensity, higher = more binding, comparable within an allelic series).

On to CTATTATA, for which the binding signal is 10.7 upbm affinity estimate (log intensity, higher = more binding, comparable within an allelic series) in the test with HOXA7 [1] and 8.92 upbm affinity estimate (log intensity, higher = more binding, comparable within an allelic series) with HOXA7 [2].

As to CGTGCAAG, the binding signal was 8.47 upbm affinity estimate (log intensity, higher = more binding, comparable within an allelic series) with HOXA7 [1] and 8.43 upbm affinity estimate (log intensity, higher = more binding, comparable within an allelic series) with HOXA7 [2].

AGATGTTA: the binding signal with HOXC10 was 10.8 upbm affinity estimate (log intensity, higher = more binding, comparable within an allelic series).
